According to PubChem BioAssay AID1159580 (chemical genetic matrix, 2015):
Values joined by “and” are separate entries in the source; they are usually repeats but may differ in a detail not shown here. Equal values may be shown once. About 2,000 (36%) of roughly 5,500 compounds were called active. Not shown: some 18% with an inconclusive outcome. Cut-off read from the data, not from the text of the source: active = normalized growth mostly below about 0.91 (no sharp cut-off); inconclusive = no clear call, values can overlap the other calls; inactive = mostly above about 0.92. Some of the results follow.

Assay: chemical genetic growth profiling, strain panel (AID 1159580);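 note: tested at 20 µM; growth read once vehicle control cultures reached saturation at 30 °C; 1 = growth at the plate median or of vehicle wells; lower values mean less growth of the strain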
Settings: S. cerevisiae deletion strains, growth OD

Measured: normalized growth

NS(=O)(=O)c1cc2c(cc1C(F)(F)F)NCNS2(=O)=O
inactive: locus YAL013W, strain DEP1, hits give low values 1.03 | locus YAL021C, strain ccr4, hits give low values 0.995 | locus YAL026C, strain drs2, hits give low values 1 | locus YAL030W, strain snc1, hits give low values 0.995 | locus YBL061C, strain skt5, hits give low values 0.996 | locus YBR009C, strain hhf1, hits give low values 0.985 | locus YBR021W, strain FUR4, hits give low values 1 | locus YBR023C, strain chs3, hits give low values 0.989 | locus YBR171W, strain sec66, hits give low values 1.01 | locus YBR229C, strain ROT2, hits give low values 1.02 | locus YBR231C, strain swc5, hits give low values 0.975 | locus YBR279W, strain paf1, hits give low values 0.992 | locus YCL011C, strain gbp2, hits give low values 0.991 | locus YCL016C, strain dcc1, hits give low values 0.969 | locus YCL029C, strain bik1, hits give low values 0.997 | locus YCL061C, strain MRC1, hits give low values 0.997 | locus YCL069W, strain vba3, hits give low values 1 | locus YCR088W, strain abp1, hits give low values 0.999 | locus YDL005C, strain med2, hits give low values 0.99 | locus YDL035C, strain GPR1, hits give low values 1.03 | locus YDL040C, strain nat1, hits give low values 0.996 | locus YDL074C, strain BRE1, hits give low values 1.01 | locus YDL101C, strain DUN1, hits give low values 1.02 | locus YDL185W, strain tfp1, hits give low values 0.997 | locus YDL192W, strain arf1, hits give low values 0.993 | locus YDR001C, strain nth1, hits give low values 1 | locus YDR069C, strain doa4, hits give low values 1.01 | locus YDR101C, strain arx1, hits give low values 1 | locus YDR137W, strain rgp1, hits give low values 1.01 | locus YDR159W, strain sac3, hits give low values 0.966 | locus YDR162C, strain NBP2, hits give low values 1.02 | locus YDR195W, strain ref2 0.994 | locus YDR297W, strain sur2, hits give low values 1.01 | locus YDR318W, strain mcm21, hits give low values 0.986 | locus YDR334W, strain swr1, hits give low values 1.01 | locus YDR335W, strain msn5, hits give low values 0.999 | locus YDR388W, hits give low values 0.998 | locus YDR392W, strain spt3, hits give low values 0.939 | locus YDR502C, strain sam2, hits give low values 0.988 | locus YEL003W, strain gim4, hits give low values 1 | locus YEL037C, strain rad23, hits give low values 1.02 | locus YEL061C, strain CIN8 (second series), hits give low values 1.01 | locus YEL061C, strain CIN8, hits give low values 1.02 | locus YER015W, strain faa2, hits give low values 0.97 | locus YER016W, strain bim1, hits give low values 1 | locus YER110C, hits give low values 0.99 | locus YER111C, strain swi4, hits give low values 1 | locus YER155C, strain BEM2 (second series), hits give low values 0.98 | locus YER155C, strain BEM2, hits give low values 1 | locus YER167W, strain BCK2, hits give low values 1.01 | locus YFR010W, strain ubp6, hits give low values 1 | locus YGL078C, strain dbp3, hits give low values 0.983 | locus YGL086W, strain mad1, hits give low values 0.99 | locus YGL167C, strain pmr1, hits give low values 0.998 | locus YGL173C, strain kem1, hits give low values 0.998 | locus YGL227W, strain vid30, hits give low values 1 | locus YGL240W, strain doc1, hits give low values 0.965 | locus YGL248W, strain PDE1, hits give low values 1.02 | locus YGL253W, strain hxk2, hits give low values 1.01 | locus YGR135W, strain pre9, hits give low values 0.974 | locus YGR252W, strain gcn5, hits give low values 0.922 | locus YHR013C, strain ard1, hits give low values 0.989 | locus YHR027C, strain rpn1, hits give low values 1.01 | locus YHR030C, strain SLT2, hits give low values 1.01 and 0.988 | locus YHR079C, strain IRE1 (second series), hits give low values 0.998 | locus YHR079C, strain IRE1, hits give low values 0.984 | locus YHR094C, strain hxt1, hits give low values 0.993 | locus YHR129C, strain ARP1, hits give low values 1.02 | locus YHR142W, strain chs7, hits give low values 1.01 | locus YHR200W, strain rpn10, hits give low values 0.988 | locus YIL066C, strain RNR3, hits give low values 1.03 | locus YIL073C, strain SPO22, hits give low values 1.01 | locus YIL125W, strain kgd1, hits give low values 0.992 | locus YIR030C, strain dcg1, hits give low values 0.994 | locus YJL092W, strain hpr5, hits give low values 1 | locus YJL095W, strain BCK1 (second series), hits give low values 0.997 | locus YJL095W, strain BCK1, hits give low values 1.03 and 0.978 | locus YJL115W, strain asf1, hits give low values 1.01 | locus YJL129C, strain trk1, hits give low values 1.01 | locus YJL134W, strain LCB3, hits give low values 1.02 | locus YJL154C, strain vps35, hits give low values 0.993 | locus YJL164C, strain tpk1, hits give low values 0.992 | locus YJL166W, strain qcr8, hits give low values 0.993 | locus YJL168C, strain set2, hits give low values 0.987 | locus YJL187C, strain SWE1 (second series), hits give low values 1.02 | locus YJL187C, strain SWE1, hits give low values 0.994 | locus YJR043C, strain POL32, hits give low values 1.02 | locus YJR066W, strain TOR1, hits give low values 0.928 | locus YKL009W, strain mrt4, hits give low values 1 | locus YKL068W, hits give low values 1 | locus YKL085W, strain MDH1 (second series), hits give low values 0.999 | locus YKL085W, strain MDH1, hits give low values 0.999 | locus YKL160W, strain elf1, hits give low values 0.986 | locus YKL190W, strain CNB1, hits give low values 1.02 | locus YKR001C, strain vps1, hits give low values 1.01 | locus YKR026C, strain gcn3, hits give low values 0.993 | locus YKR091W, strain srl3, hits give low values 0.993 | locus YLL001W, strain dnm1, hits give low values 0.98 | locus YLL026W, hits give low values 0.994 | locus YLL041C, strain sdh2, hits give low values 0.997 | locus YLR027C, strain aat2, hits give low values 1.01 | locus YLR039C, strain RIC1, hits give low values 1.07 | locus YLR058C, strain SHM2, hits give low values 1.02 | locus YLR102C, strain apc9, hits give low values 0.985 | locus YLR113W, strain HOG1, hits give low values 0.991 | locus YLR221C, strain rsa3, hits give low values 0.974 | locus YLR258W, strain gsy2, hits give low values 0.992 | locus YLR262C, strain YPT6 (second series), hits give low values 1 | locus YLR262C, strain YPT6, hits give low values 1.03 | locus YLR268W, strain sec22, hits give low values 0.988 | locus YLR320W, strain mms22, hits give low values 0.988 | locus YLR330W, strain CHS5, hits give low values 1.02 | locus YLR342W, strain FKS1 (second series), hits give low values 1.01 | locus YLR342W, strain FKS1, hits give low values 1 | locus YLR357W, strain rsc2, hits give low values 0.971 | locus YLR370C, strain arc18, hits give low values 0.999 | locus YLR371W, strain rom2, hits give low values 0.979 | locus YLR384C, strain iki3, hits give low values 0.988 | locus YLR418C, strain cdc73, hits give low values 0.967 | locus YML016C, strain PPZ1, hits give low values 1.02 | locus YML032C, strain rad52, hits give low values 0.985 | locus YML120C, strain ndi1, hits give low values 0.983 | locus YML124C, strain tub3, hits give low values 0.988 | locus YMR058W, strain fet3, hits give low values 1.01 | locus YMR078C, strain ctf18, hits give low values 0.997 | locus YMR125W, strain sto1, hits give low values 0.982 | locus YMR129W, hits give low values 0.999 | locus YMR205C, strain PFK2, hits give low values 0.982 | locus YMR223W, strain ubp8, hits give low values 0.986 | locus YMR231W, strain pep5, hits give low values 0.998 | locus YMR307W, strain GAS1, hits give low values 1.01 | locus YNL067W, strain RPL9B, hits give low values 1.02 | locus YNL071W, strain lat1, hits give low values 1 | locus YNL153C, strain GIM3, hits give low values 1.01 | locus YNL183C, strain NPR1, hits give low values 0.96 | locus YNL209W, strain ssb2, hits give low values 0.986 | locus YNL233W, strain BNI4, hits give low values 1.02 | locus YNL248C, strain rpa49, hits give low values 1 | locus YNL250W, strain rad50, hits give low values 0.996 | locus YNL271C, strain bni1, hits give low values 0.999 | locus YNL298W, strain CLA4, hits give low values 0.983 | locus YNL307C, strain MCK1, hits give low values 0.988 | locus YNL322C, strain KRE1 (second series), hits give low values 0.99 | locus YNR049C, strain mso1, hits give low values 0.996 | locus YNR052C, strain pop2, hits give low values 0.991 | locus YOL012C, strain htz1 0.725 | locus YOL147C, strain pex11, hits give low values 0.991 | locus YOR001W, strain rrp6, hits give low values 1.01 | locus YOR061W, strain CKA2, hits give low values 1.03 | locus YOR069W, strain VPS5, hits give low values 1.02 | locus YOR070C, strain gyp1, hits give low values 0.992 | locus YOR080W, strain dia2, hits give low values 0.99 | locus YOR083W, strain WHI5, hits give low values 1.04 | locus YOR106W, strain vam3, hits give low values 0.974 | locus YOR136W, strain idh2, hits give low values 0.991 | locus YOR144C, strain elg1, hits give low values 0.991 | locus YOR184W, strain ser1, hits give low values 0.982 | locus YOR231W, strain MKK1, hits give low values 0.991 | locus YOR265W, strain rbl2, hits give low values 0.993 | locus YOR270C, strain vph1, hits give low values 1.03 | locus YOR290C, strain snf2, hits give low values 0.935 | locus YOR316C, strain cot1, hits give low values 0.997 | locus YPL051W, strain arl3, hits give low values 0.98 | locus YPL055C, strain LGE1, hits give low values 1.02 | locus YPL078C, strain atp4, hits give low values 1 | locus YPL106C, strain sse1, hits give low values 0.966 | locus YPL240C, strain hsp82, hits give low values 0.994 | locus YPL241C, strain CIN2, hits give low values 1.02 | locus YPL256C, strain CLN2, hits give low values 0.976 | locus YPR119W, strain clb2, hits give low values 0.994 | locus YPR141C, strain kar3, hits give low values 0.988 | locus YPR163C, strain tif3, hits give low values 0.995 | locus YPR167C, strain met16, hits give low values 0.987 | strain wtn01, hits give low values 0.977
